Results reported in ChEMBL document CHEMBL3988442, “University of Dundee, Small-Polar-MMV Screening Library” (2021).

Target: T1, Aspartate--tRNA(Asp/Asn) ligase (Mycobacterium tuberculosis (strain ATCC 25618 / H37Rv)) (UniProt P9WFW3); further: in the data most compounds retested in dose-response had high values
T1 sequence (whole entry): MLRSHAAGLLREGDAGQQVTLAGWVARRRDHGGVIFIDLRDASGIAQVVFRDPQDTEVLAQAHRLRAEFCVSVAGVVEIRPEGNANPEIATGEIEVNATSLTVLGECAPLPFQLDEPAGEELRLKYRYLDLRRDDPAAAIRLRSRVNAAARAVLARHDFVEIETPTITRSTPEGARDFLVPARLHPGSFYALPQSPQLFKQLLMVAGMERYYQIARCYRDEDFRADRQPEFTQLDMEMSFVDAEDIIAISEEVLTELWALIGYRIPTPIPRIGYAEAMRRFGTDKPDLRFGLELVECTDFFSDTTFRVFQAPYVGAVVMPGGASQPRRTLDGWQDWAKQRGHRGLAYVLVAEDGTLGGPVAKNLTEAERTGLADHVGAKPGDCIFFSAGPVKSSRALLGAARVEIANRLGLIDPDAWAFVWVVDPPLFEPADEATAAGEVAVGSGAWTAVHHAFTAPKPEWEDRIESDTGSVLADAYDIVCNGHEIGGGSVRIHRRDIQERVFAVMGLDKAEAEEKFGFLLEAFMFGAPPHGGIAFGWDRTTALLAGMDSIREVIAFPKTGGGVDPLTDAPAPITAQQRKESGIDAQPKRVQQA
Test: Assay for Asp RNA synthetase-1 from Mycobacterium tuberculosis
Type: functional
Parameters: scale not given: direction of the effect not stated beside the values
Conditions: 30 µM

With `Cc1cc(C)n(CC2CCCN2C(=O)CCCc2ccccn2)n1` (stereo unspecified) as the compound, how does the Percent Effect read?
Its Percent Effect is -1.59%.

How did the Percent Effect turn out when `CCn1nc(CC(C)C)cc1C(=O)NCCCOC` was run?
Its Percent Effect is -0.668%.

For `CC(C)n1[nH]c(=O)c2c1NC(=O)CC2c1cccnc1` (stereo unspecified), which Percent Effect is on record?
The Percent Effect was -1.05%.

`Cc1ccc(NC(=O)NC(C)c2nc[nH]n2)cc1` (stereo unspecified) was tested. Which Percent Effect did it give?
The Percent Effect was 4.39%.

How did the Percent Effect turn out when `COc1ccccc1CN1CC[C@H]2C[C@@H](C(=O)N3CCCC3)O[C@H]2C1` was run?
The Percent Effect was 0.335%.

With `O=C(COc1coc(CN2CCCCC2)cc1=O)NCc1ccccc1` as the compound, how does the Percent Effect read?
Its Percent Effect is 10.2%.

How did the Percent Effect turn out when `Cn1cnnc1C1CCN(C(=O)CCCOc2ccccc2F)CC1` was run?
The Percent Effect was 0.819%.

How did the Percent Effect turn out when `COc1ncccc1NC(=O)NCC(O)c1ccc(F)cc1F` (stereo unspecified) was run?
Its Percent Effect is 4.06%.

With `CC(C)c1nc(C(=O)N2CCOCC2CC(=O)c2ccco2)c[nH]1` (stereo unspecified) as the compound, how does the Percent Effect read?
The Percent Effect was -0.629%.

With `CN(Cc1ccc(Cl)s1)C(=O)NCc1nnc2n1CCC2` as the compound, how does the Percent Effect read?
The Percent Effect was 0%.

`COCCN1C(=O)[C@]2(CC[C@@H]3CN(C(=O)NCC(C)C)C[C@@H]32)N=C1C` was tested. Which Percent Effect did it give?
The Percent Effect was -3.99%.

`Cc1cnc(CN(C)C2CCN(CC(=O)N(C)c3nccs3)C2)o1` (stereo unspecified) was tested. Which Percent Effect did it give?
Its Percent Effect is -1.66%.

How did the Percent Effect turn out when `Cn1ccnc1CN1CCN(Cc2ccccc2C#N)CC1` was run?
The Percent Effect was 1.91%.

For `CNc1cncc(C2CCCN(S(C)(=O)=O)C2)n1` (stereo unspecified), which Percent Effect is on record?
Its Percent Effect is 5.76%.

With `Cc1[nH]c(=O)c(C#N)cc1C(=O)N1C[C@@H](CN2CCCC2)C[C@H](CO)C1` as the compound, how does the Percent Effect read?
The Percent Effect was -2.04%.

`CC(O)CN1CCN(Cc2cccc(C(=O)N(C)C)c2)CC1` (stereo unspecified) was tested. Which Percent Effect did it give?
The Percent Effect was -6.5%.

For `CCN1CCN(C(=O)c2cnn(-c3ccccc3Cl)c2)CC1`, which Percent Effect is on record?
The Percent Effect was 0.83%.

With `Cn1ccnc1CN1CCN(c2ccc(C#N)cn2)CC1` as the compound, how does the Percent Effect read?
Its Percent Effect is 1.72%.

With `Cc1cc(C)cc(NS(=O)(=O)c2cc3c(c(C(=O)O)c2)OCCO3)c1` as the compound, how does the Percent Effect read?
The Percent Effect was 3.19%.

Which Percent Effect does the source give for `Cc1ccc(=O)n(CC2(O)CCN(Cc3cc(C)c(O)c(C)c3)CC2)n1` here?
Its Percent Effect is -3.32%.

With `CC(=O)N1CCCN(C(=O)c2ccn(-c3cccc(Cl)c3)n2)CC1` as the compound, how does the Percent Effect read?
The Percent Effect was 3%.

Target: Shiga toxin 2 (Escherichia coli O157:H7) (UniProt P09385+P09386)
Test: E. coli 0.157:H7 Shiga Toxin SOP - stx2 screening assay
Type: functional
Parameters: scale not given: direction of the effect not stated beside the values
Conditions: 30 µM

For `COc1ccc(CNC2CCCN(Cc3noc(C)n3)C2)cc1F` (stereo unspecified), which Percent Effect is on record?
The Percent Effect was 6.55%.

How did the Percent Effect turn out when `Cc1cc(C(=O)N2CCC3(CCCN(CC4CC4)C3=O)C2)c(C)n1C` (stereo unspecified) was run?
The Percent Effect was -7.28%.

Which Percent Effect does the source give for `CO[C@H]1CCN(Cc2cnn(C)c2)[C@@H]2CN(Cc3cccnc3)C[C@H]12` here?
Its Percent Effect is -40.9%.

`CC(C)NC(=O)CC1COC2(CCN(Cc3ccccc3)CC2)C1` (stereo unspecified) was tested. Which Percent Effect did it give?
Its Percent Effect is -36%.

`CC(=O)NC1CCCN(C(=O)NCc2cccnc2N(C)C)C1` (stereo unspecified) was tested. Which Percent Effect did it give?
The Percent Effect was -12.4%.

Which Percent Effect does the source give for `CCS(=O)(=O)N1CCC[C@]2(C(=O)N(C)C)CN(c3ccccn3)C[C@@H]2C1` here?
Its Percent Effect is -10.3%.

For `CS(=O)(=O)Cc1cccc(C(=O)N2CCCC(n3cccn3)C2)c1` (stereo unspecified), which Percent Effect is on record?
The Percent Effect was -47.9%.

Which Percent Effect does the source give for `Cc1nnc2n1CCN(C(=O)c1cn(-c3ccccc3Cl)nn1)C2` here?
The Percent Effect was -42.4%.

How did the Percent Effect turn out when `COCCOc1cccc(C(=O)N2CCCC(n3ccnc3C)C2)c1` (stereo unspecified) was run?
Its Percent Effect is -16%.

`COc1ccccc1[C@@H]1CN(Cc2cc(C(C)(C)C)[nH]n2)C[C@H]1C(=O)O` was tested. Which Percent Effect did it give?
Its Percent Effect is -6.54%.

How did the Percent Effect turn out when `CCOCC(O)CN1CCN(C(=O)CC(C)(C)C)CC1` (stereo unspecified) was run?
Its Percent Effect is 14.9%.

How did the Percent Effect turn out when `O=C(CCC1CCCO1)NCc1ccnc(-n2cccn2)c1` (stereo unspecified) was run?
The Percent Effect was 21.6%.

Which Percent Effect does the source give for `COc1ccccc1CC(=O)N1CCC(NCc2cccnc2)CC1` here?
The Percent Effect was 22.4%.

With `Cn1cc(CNCCOc2ccc(F)c(F)c2)c(-c2cccnc2)n1` as the compound, how does the Percent Effect read?
The Percent Effect was -38.1%.

Which Percent Effect does the source give for `CS(=O)(=O)NCC1CCCN(C(=O)Nc2ccccc2Cl)C1` (stereo unspecified) here?
The Percent Effect was 10.6%.

How did the Percent Effect turn out when `FC(F)(F)c1cc(N2CCc3ncnc(NC4CC4)c3CC2)ncn1` was run?
Its Percent Effect is -15.2%.

For `CS(=O)(=O)c1ccccc1C(=O)NCCCN1CCc2ccccc2C1`, which Percent Effect is on record?
Its Percent Effect is -24.7%.

For `Cc1nc(CNCC2CCCN2c2cccnn2)no1` (stereo unspecified), which Percent Effect is on record?
Its Percent Effect is -15.8%.

For `Cc1cc(OCC(=O)N2CCCC(c3noc(C)n3)C2)no1` (stereo unspecified), which Percent Effect is on record?
The Percent Effect was -41.1%.

With `Cc1cc(C)n(CC2CCCN2C(=O)CCCc2ccccn2)n1` (stereo unspecified) as the compound, how does the Percent Effect read?
Its Percent Effect is 31.8%.

With `CCn1nc(CC(C)C)cc1C(=O)NCCCOC` as the compound, how does the Percent Effect read?
The Percent Effect was 11.5%.

`CC(C)n1[nH]c(=O)c2c1NC(=O)CC2c1cccnc1` (stereo unspecified) was tested. Which Percent Effect did it give?
Its Percent Effect is -6.55%.

With `Cc1ccc(NC(=O)NC(C)c2nc[nH]n2)cc1` (stereo unspecified) as the compound, how does the Percent Effect read?
Its Percent Effect is 5.92%.

Which Percent Effect does the source give for `COc1ccccc1CN1CC[C@H]2C[C@@H](C(=O)N3CCCC3)O[C@H]2C1` here?
The Percent Effect was -13.2%.

For `O=C(COc1coc(CN2CCCCC2)cc1=O)NCc1ccccc1`, which Percent Effect is on record?
The Percent Effect was -39.3%.

Which Percent Effect does the source give for `Cn1cnnc1C1CCN(C(=O)CCCOc2ccccc2F)CC1` here?
Its Percent Effect is -1.48%.

For `COc1ncccc1NC(=O)NCC(O)c1ccc(F)cc1F` (stereo unspecified), which Percent Effect is on record?
The Percent Effect was -0.623%.

How did the Percent Effect turn out when `CC(C)c1nc(C(=O)N2CCOCC2CC(=O)c2ccco2)c[nH]1` (stereo unspecified) was run?
The Percent Effect was -1.83%.

For `CN(Cc1ccc(Cl)s1)C(=O)NCc1nnc2n1CCC2`, which Percent Effect is on record?
Its Percent Effect is 27.4%.

Which Percent Effect does the source give for `COCCN1C(=O)[C@]2(CC[C@@H]3CN(C(=O)NCC(C)C)C[C@@H]32)N=C1C` here?
Its Percent Effect is -11.7%.

Which Percent Effect does the source give for `Cc1cnc(CN(C)C2CCN(CC(=O)N(C)c3nccs3)C2)o1` (stereo unspecified) here?
The Percent Effect was -15.8%.

For `Cn1ccnc1CN1CCN(Cc2ccccc2C#N)CC1`, which Percent Effect is on record?
The Percent Effect was 7.78%.

For `CNc1cncc(C2CCCN(S(C)(=O)=O)C2)n1` (stereo unspecified), which Percent Effect is on record?
Its Percent Effect is 2.62%.

For `Cc1[nH]c(=O)c(C#N)cc1C(=O)N1C[C@@H](CN2CCCC2)C[C@H](CO)C1`, which Percent Effect is on record?
Its Percent Effect is -3.42%.

For `CC(O)CN1CCN(Cc2cccc(C(=O)N(C)C)c2)CC1` (stereo unspecified), which Percent Effect is on record?
Its Percent Effect is -1.9%.

`CCN1CCN(C(=O)c2cnn(-c3ccccc3Cl)c2)CC1` was tested. Which Percent Effect did it give?
Its Percent Effect is 16.9%.

Which Percent Effect does the source give for `Cn1ccnc1CN1CCN(c2ccc(C#N)cn2)CC1` here?
Its Percent Effect is -34.8%.

Which Percent Effect does the source give for `Cc1cc(C)cc(NS(=O)(=O)c2cc3c(c(C(=O)O)c2)OCCO3)c1` here?
The Percent Effect was -24.3%.

For `Cc1ccc(=O)n(CC2(O)CCN(Cc3cc(C)c(O)c(C)c3)CC2)n1`, which Percent Effect is on record?
The Percent Effect was -78.5%.

`CC(=O)N1CCCN(C(=O)c2ccn(-c3cccc(Cl)c3)n2)CC1` was tested. Which Percent Effect did it give?
The Percent Effect was 5.49%.
